Measurements reported in PubChem BioAssay (EPA / NIEHS).
Records with an inconclusive call do not appear. Active and inactive are the calls of the source. How the source made its calls, unless noted: active means hit-call score of the fitted dose curve at least 0.9, where 1 is the maximum; inconclusive means response in the unintended direction; inactive means score below 0.9.

How the values were obtained:
[1] = target: Oxysterols receptor LXR-alpha (Homo sapiens) (UniProt Q13133); test: ATG_LXRa_TRANS: Attagene TRANS-FACTORIAL HepG2 Assay for human Liver X Receptor alpha (LXRa) (AID 2282980); details: HepG2 Attagene TRANS reporter, LXRa transactivation
How it was run: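 Chemical-induced reporter mRNA measured by RT-PCR with fluorescent labelling and capillary electrophoresis after 24 h dosing of transiently transfected HepG2 cells expressing exogenous NR-Gal4 chimeras; increases scored against DMSO baseline.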

[2] = target: Oxysterols receptor LXR-beta (Homo sapiens) (UniProt P55055); test: ATG_LXRb_TRANS: Attagene TRANS-FACTORIAL HepG2 Assay for human Liver X Receptor beta (LXRb) (AID 2282981); details: HepG2 Attagene TRANS GAL4-LXRb reporter, mRNA
How it was run: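 HepG2 cells transiently transfected with GAL4-UAS reporter units for chimeric NR-Gal4 proteins, dosed for 24 h. Reporter transcripts measured by RT-PCR and capillary electrophoresis; gain-of-signal fitting relative to DMSO.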

[3] = target: Hepatocyte nuclear factor 4-alpha (Homo sapiens) (UniProt P41235); test: ATG_HNF4a_TRANS: Attagene TRANS-FACTORIAL HepG2 Assay for human Hepatocyte Nuclear Factor 4 alpha (HNF4a) (AID 2282982); details: HepG2 HNF4a transactivation reporter, mRNA readout
How it was run: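 HepG2 cells transiently transfected with HNF4a-Gal4 chimera and GAL4-UAS reporter units, dosed for 24 h. Reporter mRNA measured by RT-PCR, fluorescent primer extension and capillary electrophoresis; gain-of-signal fitted relative to DMSO.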

[4] = ATG_M_06_TRANS: Attagene TRANS-FACTORIAL HepG2 Assay for M06 Transcription Factor (Internal Marker) (AID 2282983); details: HepG2 Attagene TRANS M06 internal marker reporter;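 further: reporter transcript level by RT-PCR then capillary electrophoresis fluorescence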
How it was run: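 Cells: HepG2, transient multi-reporter transfection. Exposure: 24 h. Detection: RT-PCR, 6-FAM labelling, HpaI digestion (2 h, 37 °C), capillary electrophoresis. Baseline: DMSO.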

[5] = target: Transcriptional activator Myb (Homo sapiens) (UniProt P10242); test: ATG_Myb_CIS: Attagene CIS-FACTORIAL HepG2 Assay for human Myeloblastosis (Myb) Proto-Oncogene Transcription Factor (AID 2282986; active means hit-call score of the fitted dose curve at least 0.9, where 1 is the maximum; inactive means score below 0.9); details: HepG2 Attagene CIS-FACTORIAL Myb reporter transcription; actives raise or lower the signal
How it was run: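 HepG2 cells were transiently transfected with cis-regulated multiple reporter transcription units reflecting endogenous Myb activity, then exposed to compound for 24 hours. Reporter mRNA was measured by RT-PCR with capillary electrophoresis; bidirectional fitting versus DMSO baseline.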

[6] = target: Nuclear respiratory factor 1 (Homo sapiens) (UniProt Q16656); test: ATG_NRF1_CIS: Attagene CIS-FACTORIAL HepG2 Assay for human Nuclear Respiratory Factor 1 (NRF1) Orphan Gene (AID 2282987; active means hit-call score of the fitted dose curve at least 0.9, where 1 is the maximum; inactive means score below 0.9); details: HepG2 NRF1 cis-element reporter, Attagene multiplex; actives raise or lower the signal
How it was run: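 HepG2 cells transiently transfected with multiple reporter transcription units under cis-regulatory promoter control, so endogenous transcription-factor activity is read. After 24 h compound exposure, reporter mRNA quantified by RT-PCR, fluorescent labelling, HpaI digestion and capillary electrophoresis; bidirectional fitting versus DMSO.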

[7] = ATG_NFI_CIS: Attagene CIS-FACTORIAL HepG2 Assay for human Nuclear Factor I (NFI) (AID 2282989; active means hit-call score of the fitted dose curve at least 0.9, where 1 is the maximum; inactive means score below 0.9); details: HepG2 cis-regulatory reporter, NFI response element transcription; actives raise or lower the signal
How it was run: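 After transient transfection of HepG2 with cis-promoter reporter constructs and 24 h dosing, RNA is reverse-transcribed, amplified, 6-FAM end-labelled and HpaI-digested before capillary analysis. Bidirectional curve fitting against DMSO.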

[8] = ATG_M_32_TRANS: Attagene TRANS-FACTORIAL HepG2 Assay for M32 Transcription Factor (Internal Marker) (AID 2282984); details: HepG2 Attagene TRANS M32 internal marker reporter;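 further: transcript level of a background control reporter unit measured by RT-PCR and capillary electrophoresis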
How it was run: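 HepG2 cells transiently transfected with GAL4-UAS reporter units, dosed for 24 hours. Reporter mRNA quantified by RT-PCR, 6-FAM labelling, HpaI digestion and capillary electrophoresis; internal-marker signal fitted upward relative to DMSO.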

[9] = target: Nuclear receptor subfamily 4 group A member 2 (Homo sapiens) (UniProt P43354); test: ATG_NURR1_TRANS: Attagene TRANS-FACTORIAL HepG2 Assay for human Nuclear Receptor Related Protein 1 (NURR1) (AID 2282985); details: HepG2 Attagene TRANS reporter, mRNA readout
How it was run: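 HepG2 cells transiently transfected with NURR1-Gal4 chimera and GAL4-UAS reporter units; after 24 hr compound exposure, reporter mRNA quantified by RT-PCR and capillary electrophoresis; gain of signal fitted against DMSO.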

Measured: outcome

Sequence of Oxysterols receptor LXR-beta (Homo sapiens) (P55055 whole entry, looked up, the tested form may be a part): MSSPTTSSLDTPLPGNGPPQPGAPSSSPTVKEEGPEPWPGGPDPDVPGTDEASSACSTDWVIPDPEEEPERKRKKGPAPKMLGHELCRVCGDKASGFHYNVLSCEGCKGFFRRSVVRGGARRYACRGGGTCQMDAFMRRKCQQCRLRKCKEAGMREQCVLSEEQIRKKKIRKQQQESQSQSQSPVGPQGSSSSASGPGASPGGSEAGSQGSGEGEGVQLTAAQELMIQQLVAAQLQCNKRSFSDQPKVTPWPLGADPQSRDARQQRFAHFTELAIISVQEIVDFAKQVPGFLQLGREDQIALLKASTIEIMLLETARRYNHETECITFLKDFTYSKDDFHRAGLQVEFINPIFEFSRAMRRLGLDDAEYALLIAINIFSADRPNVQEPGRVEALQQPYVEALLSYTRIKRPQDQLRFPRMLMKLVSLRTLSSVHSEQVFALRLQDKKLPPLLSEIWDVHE
Sequence of Transcriptional activator Myb (Homo sapiens) (P10242 whole entry, looked up): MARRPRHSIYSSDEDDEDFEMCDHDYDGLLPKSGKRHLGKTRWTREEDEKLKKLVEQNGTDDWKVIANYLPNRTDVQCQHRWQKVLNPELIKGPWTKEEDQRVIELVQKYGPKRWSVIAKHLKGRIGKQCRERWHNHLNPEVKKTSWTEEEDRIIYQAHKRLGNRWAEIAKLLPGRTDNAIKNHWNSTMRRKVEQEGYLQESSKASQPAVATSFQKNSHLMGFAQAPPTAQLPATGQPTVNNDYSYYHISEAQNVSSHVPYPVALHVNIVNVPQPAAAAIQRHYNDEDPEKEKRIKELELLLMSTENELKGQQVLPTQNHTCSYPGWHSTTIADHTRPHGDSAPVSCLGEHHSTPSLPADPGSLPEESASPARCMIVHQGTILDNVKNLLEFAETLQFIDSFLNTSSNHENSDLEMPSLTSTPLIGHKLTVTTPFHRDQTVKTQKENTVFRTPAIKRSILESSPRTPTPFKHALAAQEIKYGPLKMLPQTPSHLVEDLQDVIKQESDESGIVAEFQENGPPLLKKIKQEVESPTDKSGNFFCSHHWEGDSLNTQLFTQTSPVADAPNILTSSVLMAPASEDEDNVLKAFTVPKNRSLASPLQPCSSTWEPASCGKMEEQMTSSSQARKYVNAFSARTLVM
Sequence of Nuclear respiratory factor 1 (Homo sapiens) (Q16656 whole entry, looked up): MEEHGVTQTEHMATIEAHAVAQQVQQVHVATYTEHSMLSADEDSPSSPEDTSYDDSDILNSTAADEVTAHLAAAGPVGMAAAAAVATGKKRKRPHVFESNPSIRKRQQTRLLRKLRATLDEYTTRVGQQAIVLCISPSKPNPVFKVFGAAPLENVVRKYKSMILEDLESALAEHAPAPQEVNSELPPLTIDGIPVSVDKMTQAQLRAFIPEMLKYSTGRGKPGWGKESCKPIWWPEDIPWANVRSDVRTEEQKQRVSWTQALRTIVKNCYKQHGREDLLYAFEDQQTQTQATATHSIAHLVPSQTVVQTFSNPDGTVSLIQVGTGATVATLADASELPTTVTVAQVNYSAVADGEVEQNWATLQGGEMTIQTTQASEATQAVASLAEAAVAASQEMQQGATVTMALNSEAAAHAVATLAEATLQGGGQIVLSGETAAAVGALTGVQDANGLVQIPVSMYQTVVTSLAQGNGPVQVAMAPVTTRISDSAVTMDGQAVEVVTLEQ
Sequence of Hepatocyte nuclear factor 4-alpha (Homo sapiens) (P41235 whole entry, looked up, the tested form may be a part): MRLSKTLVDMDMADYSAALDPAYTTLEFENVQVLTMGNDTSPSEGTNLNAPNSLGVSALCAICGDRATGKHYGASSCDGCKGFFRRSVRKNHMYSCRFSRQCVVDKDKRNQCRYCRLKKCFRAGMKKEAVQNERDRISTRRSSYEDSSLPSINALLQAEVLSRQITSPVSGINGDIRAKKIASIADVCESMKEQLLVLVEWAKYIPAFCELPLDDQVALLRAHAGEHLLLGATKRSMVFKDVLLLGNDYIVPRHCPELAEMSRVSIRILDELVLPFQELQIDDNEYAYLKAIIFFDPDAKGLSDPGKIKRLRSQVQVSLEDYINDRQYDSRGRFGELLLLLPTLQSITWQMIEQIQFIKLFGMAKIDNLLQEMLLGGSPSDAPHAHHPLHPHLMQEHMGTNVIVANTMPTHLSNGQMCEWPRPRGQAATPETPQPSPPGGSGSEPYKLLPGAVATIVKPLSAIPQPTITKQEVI
Sequence of Oxysterols receptor LXR-alpha (Homo sapiens) (Q13133 whole entry, looked up, the tested form may be a part): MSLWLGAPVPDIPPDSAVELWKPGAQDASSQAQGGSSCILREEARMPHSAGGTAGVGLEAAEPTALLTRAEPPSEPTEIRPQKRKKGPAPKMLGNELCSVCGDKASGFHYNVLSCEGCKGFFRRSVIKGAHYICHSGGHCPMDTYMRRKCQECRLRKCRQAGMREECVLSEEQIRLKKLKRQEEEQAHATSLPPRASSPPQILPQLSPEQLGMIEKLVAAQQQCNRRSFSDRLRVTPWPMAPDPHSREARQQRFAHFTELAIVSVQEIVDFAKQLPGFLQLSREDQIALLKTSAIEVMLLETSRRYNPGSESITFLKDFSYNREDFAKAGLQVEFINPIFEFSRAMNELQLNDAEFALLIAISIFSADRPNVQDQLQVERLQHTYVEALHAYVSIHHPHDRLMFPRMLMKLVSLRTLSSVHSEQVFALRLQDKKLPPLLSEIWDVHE
Sequence of Nuclear receptor subfamily 4 group A member 2 (Homo sapiens) (P43354 whole entry, looked up, the tested form may be a part): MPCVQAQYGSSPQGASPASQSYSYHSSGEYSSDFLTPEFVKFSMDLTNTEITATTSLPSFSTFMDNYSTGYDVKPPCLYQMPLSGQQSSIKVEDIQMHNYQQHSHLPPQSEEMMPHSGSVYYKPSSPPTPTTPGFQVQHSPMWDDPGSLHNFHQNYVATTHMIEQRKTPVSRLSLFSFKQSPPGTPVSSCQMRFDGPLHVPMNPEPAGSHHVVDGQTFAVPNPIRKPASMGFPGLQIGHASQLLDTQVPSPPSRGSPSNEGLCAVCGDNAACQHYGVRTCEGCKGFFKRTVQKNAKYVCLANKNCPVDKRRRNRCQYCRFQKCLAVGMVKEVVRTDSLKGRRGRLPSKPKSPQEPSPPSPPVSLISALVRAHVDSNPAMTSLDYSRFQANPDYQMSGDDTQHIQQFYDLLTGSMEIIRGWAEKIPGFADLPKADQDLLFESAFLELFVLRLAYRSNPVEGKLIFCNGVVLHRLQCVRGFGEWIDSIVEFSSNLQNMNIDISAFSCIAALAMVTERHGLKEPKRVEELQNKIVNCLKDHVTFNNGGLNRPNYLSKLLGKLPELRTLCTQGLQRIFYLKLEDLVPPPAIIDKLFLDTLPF

CCCN(CCC)c1c([N+](=O)[O-])cc(C(F)(F)F)c(N)c1[N+](=O)[O-]
not listed: [8] | [9]
inactive: all other assays above

CCCCOC(=O)[C@@H](C)Oc1ccc(Oc2ccc(C(F)(F)F)cn2)cc1
not listed: [4]
inactive: all other assays above

COC(=O)c1c(Cl)nn(C)c1S(=O)(=O)NC(=O)Nc1nc(OC)cc(OC)n1
not listed: [9]
inactive: all other assays above

O=C(O)C1(C(=O)Nc2ccc(Cl)cc2Cl)CC1
not listed: [4] | [9]
inactive: all other assays above

COC(=O)c1ccccc1S(=O)(=O)NC(=O)Nc1nc(OC(F)F)cc(OC(F)F)n1
not listed: [1] | [4]
inactive: all other assays above

CCNc1nc(N)nc(Cl)n1
not listed: [3] | [9]
inactive: all other assays above

CCCCCOC(=O)COc1cc(N2C(=O)C3=C(CCCC3)C2=O)c(F)cc1Cl
not listed: [2] | [4]
inactive: all other assays above

COC(=O)c1ccc(I)cc1S(=O)(=O)NC(=O)Nc1nc(C)nc(OC)n1
not listed: [1] | [8] | [9]
inactive: all other assays above

CCCCCCC(C)OC(=O)COc1nc(F)c(Cl)c(N)c1Cl (stereo not given)
not listed: [1] | [2] | [8]
inactive: all other assays above

COC(=O)CSc1cc(N=c2sc(=O)n3n2CCCC3)c(F)cc1Cl
not listed: [3] | [8] | [9]
inactive: all other assays above

Oc1ccc(C(c2ccc(O)cc2)C(Cl)(Cl)Cl)cc1
not listed: [3] | [9]
inactive: all other assays above

CCCCC(CC)COC(=O)c1ccccc1C(=O)O (stereo not given)
not listed: [3] | [9]
inactive: all other assays above

COC(=O)c1cccc(C)c1S(=O)(=O)NC(=O)Nc1nc(OCC(F)(F)F)nc(N(C)C)n1
not listed: [3] | [4]
inactive: all other assays above

CCOC(=O)NCCOc1ccc(Oc2ccccc2)cc1
not listed: [3] | [8]
inactive: all other assays above

CSC(=O)c1cccc2nnsc12
not listed: [1] | [3]
inactive: all other assays above

CCC(O)=C1C(=O)CC(C(=O)O)CC1=O (stereo not given)
not listed: [3]
inactive: all other assays above
